PKA-R2B act: PKA-R2B complex activation | P22694+P31323 | PKA-R2B holoenzyme dissociation, Cy5-IP20 fluorescence polarization; R2B truncated from residue 108, S112A mutant; 0% DMSO only, 100% 113 µM cGMP | activation, % at 11.4 µM | actives 0.079% (n = 340,000) | AID 504700;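 active = activation above a cutoff set at the mean over all compounds plus 3 SD, cut at about 18% in these data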;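 also: higher means more holoenzyme dissociation and a rise in polarization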
Target sequence (P31323 whole entry, looked up, other chains not shown, the tested form may be a part): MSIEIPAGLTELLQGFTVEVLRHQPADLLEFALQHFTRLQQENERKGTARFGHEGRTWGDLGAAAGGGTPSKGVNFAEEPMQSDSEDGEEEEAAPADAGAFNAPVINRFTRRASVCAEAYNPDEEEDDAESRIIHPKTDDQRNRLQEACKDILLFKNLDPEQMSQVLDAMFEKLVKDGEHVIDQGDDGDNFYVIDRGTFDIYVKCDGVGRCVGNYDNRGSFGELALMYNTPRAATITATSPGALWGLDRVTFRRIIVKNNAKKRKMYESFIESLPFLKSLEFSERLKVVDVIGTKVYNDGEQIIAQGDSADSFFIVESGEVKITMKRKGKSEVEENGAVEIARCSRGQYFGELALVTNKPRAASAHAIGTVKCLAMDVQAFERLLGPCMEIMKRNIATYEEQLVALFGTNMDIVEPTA
bovine MsrA act: bovine methionine sulfoxide reductase A activation; purified bovine MsrA, absorbance read-out; activation, % at 10.6 µM; actives 0.3% (n = 360,000); in the data active = activation above about 7.5%;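 also: 0% = vehicle and 100% = reference activator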
PKA-R1A act: PKA-R1A complex activation. PKA-R1A dissociation, Cy5-IP20 fluorescence polarization; scaled: DMSO 0%, 113 µM cGMP 100%. P00514+P68181. activation, % at 11.4 µM. AID 504707. actives 0.083% (n = 340,000);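 active = percent activation above the mean of all tested compounds plus 3 SD, cut at about 19% in these data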;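 also: higher means more PKAc released from R1A so a rise in polarization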
MsrA inhibitor: bovine MsrA inhibition | actives 0.75% (n = 360,000) | inhibition, % at 15.5 µM | purified bovine MsrA, absorbance read-out | AID 651718;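 also: 0% = vehicle wells with enzyme and 100% = reference inhibitor wells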
MsrA conf: confirmation of bovine MsrA inhibitors; shares compounds with MsrA inhibitor; purified bovine MsrA, absorbance read-out; inhibition, % at 15.5 µM; actives 41% (n = 2,300); AID 651822;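 also: coupled to thioredoxin reductase with NADPH and selenocystamine and DMSO as substrate; 0% = vehicle only and 100% = full effect of reference inhibitor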
* marks the source's active call; other numbers are inactive results; nt = no result given. Sampled rows, rich in hits. Any-hit rate of the full collection: about 1.1%. Rule as the data show it, unless noted: active = inhibition above about 4.5%; inactive = the rest.

SMILES | PKA-R2B act | bovine MsrA act | PKA-R1A act | MsrA inhibitor | MsrA conf
CCN(/N=C/C=C/c1ccccc1)c1cc(=O)n(C)c(=O)[nH]1 | 2 | -8 | 7 | 11* | 11*
COc1ccc(C2=CN3CCCCC3CC2=O)cc1OC (centres undefined) | 8 | -1 | -11 | 4 | nt
CCc1ccccc1NC(=O)Cn1cccc1C1=NC(c2ccccc2)CO1 (centres undefined) | -9 | -4 | 0 | 0 | nt
COC(=O)CSc1nc(N2CCOCC2)c2c(c1C#N)CCCC2 | -6 | -2 | -2 | 8.2* | 6.9*
O=C(NCc1ccccc1)[C@@H]1CCCN1C(=O)[C@H]1CCCN1C(=O)c1cccc(F)c1 | nt | nt | nt | 1 | nt
COc1ccc(N2CCN(C(=O)c3cc(-c4ccc(F)cc4)[nH]c3C)CC2)cc1 | -5 | -2 | -11 | -1 | nt
Cc1ccc(NC(=O)COC(=O)c2ccc(CN3CCCC3=O)cc2)cc1C | 2 | -2 | -2 | -1 | nt
COc1ccc(S(=O)(=O)N2CCCc3nc(-c4ccc(Br)cc4)ccc32)cc1 | nt | nt | nt | 1 | nt
COc1ccc2[nH]c(C(=O)N/N=C/c3ccccc3OC)cc2c1 | -9 | -5 | -3 | 5.8* | 5.4*
N#C/C(=C(\O)c1ccco1)c1ccccn1 | 2 | -4 | 12 | 5.1* | 2
NS(=O)(=O)c1ccc(NC(=S)Nc2ccc(S(=O)(=O)Nc3nccs3)cc2)cc1 | nt | -4 | nt | 0 | nt
COCc1cc(N2CCNC[C@@H]2C)ccc1N1C[C@@H](C)O[C@@H](C)C1 | nt | nt | nt | -1 | nt
CCn1c(C)nc2cc(C(=O)N/N=C/c3ccc(O)cc3)ccc21 | -2 | -2 | 1 | 5.0* | 4
COc1ccc(/C=N/NC(=O)c2ccc(CSc3nncn3C)cc2)cc1OC | -4 | -6 | 0 | 4.8* | 4
COC(=O)c1cccc(Nc2nc(-c3cccnc3)nc3ccccc23)c1 | 1 | -4 | 9 | 1 | nt
C#CCN(C[C@H]1[C@H](OC(=O)Nc2cccs2)[C@H](OC(=O)Nc2cccs2)CN(C(=O)OC(C)C)N1C(=O)OC(C)C)S(=O)(=O)c1ccc(C)cc1 | nt | nt | nt | 0 | nt
COCc1nnc(NC(=O)c2cc3ccccc3o2)s1 | -10 | -3 | 3 | 5.1* | 2
CC(=O)N1CCN(c2ccc(N3CCN(C(C)=O)[C@@H](C)C3)c(C)c2)[C@H](C)C1 | nt | nt | nt | -1 | nt
CCn1c(C)nc2cc(C(=O)N/N=C/c3ccc(OC)cc3)ccc21 | nt | -16 | nt | 4 | nt
Cc1ccc(Cl)cc1NC1=C/C(=N\S(=O)(=O)c2cccs2)c2ccccc2C1=O | -3 | 2 | 2 | 5.6* | 8.2*
COc1cc(/C=N/N=C2/C(=O)Nc3ccccc32)ccc1O | -9 | -5 | -21 | 4.9* | 2
Cc1cccc(C)c1NC(=O)/C(C#N)=C/c1cccs1 | -10 | -9 | -11 | 6.9* | 4
COc1ccc(NC(=O)c2sc3nc(N4CCCC4)c4c(c3c2N)CC(C)(C)OC4)cc1 | 5 | -2 | -3 | 5.3* | 3
Cn1nccc1C(=O)Oc1cccc(/C=N/NC(=O)c2ccccc2O)c1 | -7 | -7 | -3 | 1 | nt
CCCc1nc(SCC(=O)O)c2sc(=S)n(-c3ccccc3)c2n1 | -4 | -1 | -17 | 4.7* | 4.8*
SMILES | PKA-R2B act | bovine MsrA act | PKA-R1A act | MsrA inhibitor | MsrA conf
CCCCCC(=O)N/N=C/c1cc(Br)c(O)c(OC)c1 | -4 | -6 | 7 | 5.5* | 3
O=C(O)CC1S/C(=N\N=C/c2ccccc2)N(c2ccc(O)cc2)C1=O (centres undefined) | 15 | -3 | -3 | 0 | nt
NC1=NC(=O)/C(=C/c2cn(CCC(=O)O)nc2-c2ccc(F)cc2)S1 | 3 | -6 | 12 | 5.0* | 3
COc1ccccc1/C=C/C=N/NC(=O)Cc1cccs1 | -1 | 1 | 15 | 5.0* | 4
CCSc1nc(N2CCOCC2)c2c(c1C#N)CCCC2 | -10 | -5 | -4 | 13* | 13*
N#C/C(=C(/O)c1ccco1)c1nc2ccccc2[nH]1 | -7 | -13 | -7 | 7.2* | 4.6*
Nc1nonc1-c1nc2ccccc2n1CC(=O)N/N=C/c1ccc(-c2ccccc2C(=O)O)o1 | -20 | -8 | -2 | 7.3* | 6.9*
COc1ccc2cc3cc(C(=O)NCCC(C)C)oc3nc2c1 | 1 | -2 | -12 | 1 | nt
COc1cccc(C2=N/C(=C\N(C)C)C(=O)O2)c1 | 6 | -8 | -6 | 11* | 7.0*
CCc1cccc(C)c1Nc1nc2ccccc2n2cnnc12 | -2 | -3 | -1 | 5.4* | 4
Cc1cc(=O)[nH]c(N/N=C/c2ccc(O)c(O)c2)n1 | 1 | -6 | -3 | 4 | nt
CC(C)C(=O)Nc1cc(C(F)(F)F)ccc1N1CCOCC1 | 6 | 0 | -12 | 2 | nt
CCC(C)NC(=O)c1cc2cc3ccc(OC)cc3nc2o1 (centres undefined) | -1 | -5 | -2 | 5.0* | 5
CCn1c(SC(C)C(=O)NC2CCCC2)nc2cc(S(N)(=O)=O)ccc21 (centres undefined) | -1 | -3 | -4 | 1 | nt
NC(=O)/C=C/C(=O)Nc1ccc(Cl)cc1 | -6 | -7 | -1 | 1 | nt
O=C(N/N=C/c1ccc(N2CCOCC2)cc1)c1ccc(O)cc1 | -1 | -6 | 0 | 5.6* | 4.8*
CCN(CC(=O)NC1CCS(=O)(=O)C1)S(=O)(=O)c1ccc(Cl)cc1C(F)(F)F (centres undefined) | -7 | -3 | -9 | 0 | nt
COc1ccc(-c2ccc3c(n2)CCCN3S(=O)(=O)c2c(C)noc2C)cc1 | nt | nt | nt | 1 | nt
COC(=O)C1CC(Cl)CN1c1ncc(C(F)(F)F)cc1Cl (centres undefined) | 2 | -5 | 0 | 5.1* | 0
O=C(CCCN1C(=O)S/C(=C\C=C\c2ccccc2)C1=O)Nc1ccc(O)cc1 | -4 | -3 | -3 | 5 | nt
CCCc1cc(=O)n2[nH]c(NCc3ccc(OC)c(OC)c3)nc2n1 | -9 | -4 | -4 | 0 | nt
COc1ccc(C(=O)C(=O)N2CCN(C(=O)c3cc(C(F)(F)F)cc(C(F)(F)F)c3)CC2)cc1OC | nt | nt | nt | 1 | nt
COc1ccccc1/C=C/C=C1N=C(/C=C/c2ccc(Cl)cc2)OC/1=O | -1 | -4 | -10 | 2 | nt
O=Cc1ccc2oc3nc4n(c(=O)c3c(=O)c2c1)CCCS4 | 3 | -3 | -3 | 6.6* | 5
Cc1cc(N2CCc3ccccc32)n2ncnc2n1 | 12 | -2 | 1 | 5.3* | 4
CN1OC[C@@H]2CN(C(=O)C3CCCCC3)[C@H](c3ccc(N4CCCCC4)cc3)C[C@@H]21 | nt | nt | nt | 0 | nt
COc1ccc(-n2c(=O)[nH]cc(C(=O)Nc3ccc4c(c3)OCCO4)c2=O)cc1 | -1 | -1 | -11 | 0 | nt
